About 2,600 (0.84%) of roughly 310,000 compounds were called active. Shown is part of a subset that was picked to be rich in actives. A number with no mark means an inactive call.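 The calls were made as follows: active = fluorescence ratio B-score at or below minus 3 SD of library scores, with starting-brightness B-score within 2 SD (cut at about -4.2 in these data); inactive = the rest.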

Chain of Inward rectifier potassium channel 2 (Mus musculus) (P35561 whole entry, looked up): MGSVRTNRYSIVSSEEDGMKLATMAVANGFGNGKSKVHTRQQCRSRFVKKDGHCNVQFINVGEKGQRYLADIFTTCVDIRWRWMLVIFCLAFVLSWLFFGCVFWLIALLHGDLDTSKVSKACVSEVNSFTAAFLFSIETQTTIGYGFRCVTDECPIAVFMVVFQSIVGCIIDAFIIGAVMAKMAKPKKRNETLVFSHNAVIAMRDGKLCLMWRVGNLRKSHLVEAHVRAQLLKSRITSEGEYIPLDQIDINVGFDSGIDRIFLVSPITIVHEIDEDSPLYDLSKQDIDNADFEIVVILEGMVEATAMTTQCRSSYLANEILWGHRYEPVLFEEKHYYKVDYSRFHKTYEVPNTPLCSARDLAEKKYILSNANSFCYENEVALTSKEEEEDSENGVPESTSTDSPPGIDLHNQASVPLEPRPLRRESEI

This test addresses Inward rectifier potassium channel 2 (Mus musculus) (UniProt P35561). The test is described as follows: blocks the mouse Kir2.1 inward-rectifier potassium channel (AID 1672).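 Also: channel flux triggered by added potassium and thallium sulfate stimulus; B-score of peak minus minimum fluorescence over baseline after thallium stimulus; more negative B-score means stronger Kir2.1 block with less thallium influx.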 Particulars: HEK293-Kir2.1, FluxOR thallium flux fluorescence; at 10 µM; hits give low values.
On to `Cc1ccc(C(C)C)cc1OCCN1CCCC1`, for which the B-score is -1.08. With `CCOc1ccccc1NS(=O)(=O)c1cc2c3c(c1)C(C)C(=O)N3CCC2` (stereo unspecified) the figure was -0.71; with `COc1ccc(NC(=S)NCC2CCN(c3ccc(OC)cc3)C2)cc1` (stereo unspecified), 1.12.

For the molecule `CCCCCN(C(=O)CCC(=O)OCCOc1ccc(OC)cc1)c1c(N)n(CCCC)c(=O)[nH]c1=O`, the B-score was 0.11. `CCCC(=O)N1CCc2[nH]c3ccccc3c2C1`: the B-score is 0.74. With `CCCOc1ccc(C(=O)CCC(=O)OC(C)C(=O)Nc2ccc(NC(C)=O)cc2)cc1` (stereo unspecified) the figure was 0.42; with `CSc1ncc(Sc2ccccc2)c(C(=O)O)n1`, 0.25; with `Cc1ccc(S(=O)(=O)N2CCN(C(=O)Cc3sc(C)nc3-c3ccc(F)cc3)CC2)c(C)c1`, -0.03.

`CCOC(=O)c1cc(C(C)C)sc1NC(=O)COC(=O)c1nccnc1N`: the B-score was -0.16.

Take `COc1ccc(NC(=O)C(=O)NCC(c2ccco2)N2CCc3ccccc3C2)cc1` (stereo unspecified): the B-score is 1.13. The value for `COc1ccc(C(CNC(=O)c2cccc(S(=O)(=O)Nc3ccccc3Cl)c2)N2CCOCC2)cc1` (stereo unspecified) was 0.72; that for `O=C1CC2(CCN(C(=O)COc3ccc(F)cc3)CC2)Oc2ccccc21` was -0.48.

Consider `COc1ccc(NC(=O)CN(C)C(=O)/C=C/c2cn(Cc3ccccc3)nc2-c2cccnc2)cc1`, for which the B-score is 0.01. The value for `O=S(=O)(O)Oc1c[nH]c2ccccc12` was 0.01. The value for `CN(CC#CCC(c1ccccc1)c1ccccc1)C(C)(C)C` was -5.14 (active); that for `COc1cccc(NC(=O)CSc2nccn(-c3ccc4c(c3)OCCO4)c2=O)c1` was -0.69; that for `CCOc1ccc(NC(=O)COc2ccc(C(=O)N3CCC(C(N)=O)CC3)cc2OC)cc1` was 1.65. With `COCCNCCOCCOc1cccc(OC)c1`, the B-score was -0.8. On to `Cc1cccc2c1N(CCOc1ccccc1)C(=O)C2=O`, for which the B-score was -0.18. The value for `Cc1ccc(OCCCn2c(=O)oc3ccccc32)cc1` was -1.92; that for `O=C(COC(=O)c1ccc(F)cc1)Nc1nc2ccc([N+](=O)[O-])cc2s1` was -0.31.

Consider `CC(C)(C)CC(C)(C)NCC(O)COCCOc1ccc(Br)cc1` (stereo unspecified), for which the B-score is -6.18 (active). Turning to `COCCCNC(=S)NC(=O)c1ccccc1`, the B-score is 0. With `O=C(CCCN=C1NS(=O)(=O)c2ccccc21)OCC(=O)c1ccc(F)c(F)c1` the figure was 0.45. `C=CCNC(=S)N/N=C/c1ccc(OCc2ccccc2)cc1`: the B-score was -1.45. Turning to `C=CCn1c(=O)c2ccccc2n2c(SCC(=O)N3CCCc4ccccc43)nnc12`, the B-score was 0.08. Take `CC1COc2ccccc2N1C(=O)c1cccnc1Cl` (stereo unspecified): the B-score was -0.04. The value for `Cc1cc(C)cc(NC(=O)COc2coc(CN3CCN(c4ccccc4)CC3)cc2=O)c1` was 0. The value for `CCOC(=O)c1c(C)[nH]c(C)c1S(=O)(=O)NCCCc1ccco1` was -4.22 (active); that for `c1ccc(-c2ccc(OCCN3CCOCC3)cc2)cc1` was -0.1.

For `Cc1cccc(Nc2nc(NCCO)nc(N3CCCC3)n2)c1`, the B-score was 0.27.

With `Nc1ccc(C(=O)N2CCN(S(=O)(=O)c3ccc(Cl)cc3)CC2)cc1[N+](=O)[O-]`, the B-score is 0.63. In the case of `CCc1ccc(C(=O)NNC(=O)C2CCN(c3ncnc4sc(C)c(C)c34)CC2)cc1`, the B-score was -1.35.

On to `Cc1ccc2nc3n(c(=O)c2c1)CCC3`, for which the B-score was -2.3.

For the molecule `CC(=O)Nc1ccc(C(=O)Nc2cccc(S(=O)(=O)NC3=NCCC3)c2)cc1`, the B-score is -0.82. For the molecule `COc1ccc(CC(=O)NC(C)CCc2ccccc2)cc1` (stereo unspecified), the B-score is -1.96. As for `CCn1c(Cc2cccs2)nnc1SCC(=O)c1ccc(C)cc1`, the B-score is -4.88 (active).

Turning to `Cc1nc(-c2ccccc2)sc1C1(C)CC(c2cccnc2)=NO1` (stereo unspecified), the B-score was -0.61.

With `O=C(Nc1ccccc1Cl)/C(Cl)=C(\Cl)S(=O)c1ccccc1` (stereo unspecified), the B-score is -14.3 (active). With `Cc1cc(C)cc(OCc2nnc(SCC(=O)OC3CCCCC3)o2)c1` the figure was 2.83; with `CSc1ccc(Cl)c(C(=O)OCC(=O)N2CC(C)OC(C)C2)c1` (stereo unspecified), -0.84. On to `CCn1c2ccccc2c2cc(NC(=O)CNC)ccc21`, for which the B-score was -5.93 (active). The value for `CC(=O)Nc1ccc(C(=O)NNC(=O)CCCCC(=O)NNC(=O)c2ccc(NC(C)=O)cc2)cc1` was 0.27.

For the molecule `CC1=C/C(=N\OS(=O)(=O)c2ccccc2)C=CC1=O`, the B-score is -8.49 (active). The value for `COc1ccc(CNC(=O)C2CCCC2)cc1` was 1.06; that for `Cc1ccc(S(=O)(=O)CCC(=O)Nc2nnc(CC(C)C)s2)cc1` was 0.9; that for `COc1ccc(CCNC(=S)N2CCN(S(=O)(=O)c3ccc(F)cc3)CC2)cc1` was 0.06. Regarding `CN(C)CC(O)COc1ccc(C(C)(C)c2ccc(OCC(O)CN(C)C)cc2)cc1` (stereo unspecified), the B-score is -2.29. The value for `COc1cccc(CN(C)CC(O)COC(c2ccccc2)c2ccccc2C)c1` (stereo unspecified) was -9.28 (active); that for `CCOc1ccc(S(=O)(=O)N2CCC(C(=O)OCc3ccc(OC)cc3)CC2)cc1` was -1.22.

Turning to `O=C(Nc1cccc2c1CCCC2)c1ccc(F)cc1`, the B-score was -0.09. With `COc1ccccc1C(=O)N1CC2(C)CC1CC(C)(C)C2` (stereo unspecified) the figure was -0.99; with `COCCCNC(=S)N(Cc1ccccc1)Cc1ccc(F)cc1`, -4.64 (active); with `S=C(Nc1ccc(Br)cc1Cl)NC1CCN(Cc2ccccc2)CC1`, -0.65. Consider `O=C1Nc2cc(C(=O)N3CCC(N4CCCCC4)CC3)ccc2S/C1=C\c1ccccc1`, for which the B-score is -5.53 (active). The value for `Cc1[nH][nH]c(=O)c1C(c1ccc2c(c1)OCO2)c1c(C)[nH][nH]c1=O` was -0.12; that for `CCOc1ccc(CCNC(=O)COC(=O)c2ccc(F)c(S(=O)(=O)N3CCOCC3)c2)cc1OCC` was 0.3. With `CCC(Cc1ccccc1)NS(=O)(=O)c1ccc2c(c1)NC(=O)CS2` (stereo unspecified) the figure was -7.18 (active); with `O=C(NC1C2CC3CC(C2)CC1C3)c1ccc(N2CCNCC2)c([N+](=O)[O-])c1` (stereo unspecified), 0.7. With `CCn1c(SC(C)C(=O)Nc2ccc(N3CCOCC3)cc2)nnc1-c1ccco1` (stereo unspecified) the figure was -1.79.

For `O=C(Nc1cccnc1)c1cc(Cl)ccc1Cl`, the B-score was 0.72. On to `O=C(CSc1ccccc1)Nc1cc(Cl)ccc1Oc1ccccc1`, for which the B-score was -1.22.

Turning to `COc1ccccc1OCC(=O)Nc1ccccc1C(=O)NC1CC1`, the B-score was -0.05. Take `Cc1nnc(SCC(=O)NCCOc2ccc(Cl)cc2)n1-c1ccccc1`: the B-score was -0.16. Take `CN1c2ccccc2-c2nc3ccccc3n2C1c1ccco1` (stereo unspecified): the B-score was -4.99 (active). With `CC(C)(C)NCc1cc(Br)ccc1OC1CCCC1` the figure was -4.79 (active); with `O=C(Cc1ccccc1)NCc1ccc(F)cc1`, 0.8. With `O=C(NCCC1CCCCN1S(=O)(=O)c1cccs1)C(=O)Nc1ccc(F)cc1F` (stereo unspecified), the B-score was -1.66.

On to `Cc1ccc(-c2cc(C(=O)NC3CCN(Cc4ccccc4)CC3)c3ccccc3n2)cc1`, for which the B-score was 0. With `COc1cc(/C=N/O)cc(Br)c1OS(=O)(=O)c1ccc(C)cc1` the figure was -10.4 (active); with `COc1ccc(CNC(=O)C(=O)N2CCC3(CC2)OCCN3S(=O)(=O)c2ccc(C)cc2)cc1`, 0.4. The value for `O=C(NCC(c1ccco1)N1CCc2ccccc21)c1cccc(F)c1` (stereo unspecified) was -0.73; that for `Cc1ccn2c(=O)nc(SCC(=O)NCc3ccc4c(c3)OCO4)nc2c1` was -1.61; that for `CCOC(=O)c1c(C)oc2cc(Sc3ccccc3)c(O)c(O)c12` was 1.87.

On to `Cc1cccc(N2CC(C(=O)Nc3ccccc3N3CCCC3)CC2=O)c1C` (stereo unspecified), for which the B-score was 0.2.

With `O=C(Nc1ccc2nc3n(c(=O)c2c1)CCCC3)c1ccc(Cl)nc1`, the B-score is -0.4. The value for `CC(Nc1nc(N2CCCC2)nc2ccccc12)c1ccccc1` (stereo unspecified) was -4.56 (active); that for `COc1ccc(S(=O)(=O)NCCc2c[nH]c3ccccc23)cc1OC` was -1.99. With `CC1CCc2[nH]c3ccc(C(=O)N(C)CC(=O)Nc4cccc(F)c4)cc3c2C1` (stereo unspecified), the B-score is -0.84. For `COc1ccccc1CSc1ncc(-c2ccc([N+](=O)[O-])cc2)[nH]1`, the B-score was 0.65. On to `COc1ccc(S(=O)(=O)NCc2cccnc2)cc1NC(=O)c1ccc(C)cc1`, for which the B-score is -1.69. Take `CC1CC(=S)Nc2ccccc2N1Cc1ccccc1` (stereo unspecified): the B-score is -4.8 (active). With `S=C(NCCc1ccccc1)NCc1ccccc1Cl` the figure was -2.33; with `O=S(=O)(Nc1cccc(-c2ccc(N3CCOCC3)nn2)c1)c1ccc(Cl)c(Cl)c1`, 0.82; with `CCN(CC)CCn1cnc2c1c(=O)[nH]c(=O)n2Cc1ccccc1`, 0.13. Consider `O=C(Nc1ccccc1N1CCCC1)c1ccc(F)c(S(=O)(=O)N2CCOCC2)c1`, for which the B-score was -1.53. With `O=C1[C@H]2[C@@H](c3ccc(Cl)cc3)N3C(=O)N(c4cccc(F)c4)C(=O)[C@@]3(Cc3ccccc3)[C@H]2C(=O)N1C1CCCCC1` the figure was 1.66; with `COc1ccccc1N1CCN(c2nc(C)cc(=O)[nH]2)CC1`, 0.62.

Turning to `COc1ccc(C(=O)Nc2cccc(NC(=O)c3ccc(OC)cc3OC)n2)c(OC)c1`, the B-score was 1.64. In the case of `Cc1ccc(-c2nn(-c3ccccc3)cc2C(=O)NCCCN2CCCC2=O)cc1`, the B-score was -0.8. The value for `COc1ccc(C)cc1S(=O)(=O)Nc1cc2c3c(c1)CCC(=O)N3CCC2` was 0.54.

These data come from PubChem BioAssay AID1672 (Johns Hopkins Ion Channel Center, 2009).
